Assay results reported in PMC4336329 (PLoS ONE, 2015).
Hit rate of the full screen: of about 310,000 compounds, about 14,000 (4.5%) showed an effect of 50% or more. The effect is printed as a negative number. The full list was thinned out, with strong results kept by preference.

target: human ether-à-go-go-related gene (hERG) potassium channel (human, UniProt Q12809); assay: primary screen, population patch clamp on CHO cells stably expressing hERG; higher = less effect of the substance
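Note: peak tail current of the secondary pulse compared with the same well before compound.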

Chain of human ether-à-go-go-related gene (hERG) potassium channel (Q12809 whole entry, looked up): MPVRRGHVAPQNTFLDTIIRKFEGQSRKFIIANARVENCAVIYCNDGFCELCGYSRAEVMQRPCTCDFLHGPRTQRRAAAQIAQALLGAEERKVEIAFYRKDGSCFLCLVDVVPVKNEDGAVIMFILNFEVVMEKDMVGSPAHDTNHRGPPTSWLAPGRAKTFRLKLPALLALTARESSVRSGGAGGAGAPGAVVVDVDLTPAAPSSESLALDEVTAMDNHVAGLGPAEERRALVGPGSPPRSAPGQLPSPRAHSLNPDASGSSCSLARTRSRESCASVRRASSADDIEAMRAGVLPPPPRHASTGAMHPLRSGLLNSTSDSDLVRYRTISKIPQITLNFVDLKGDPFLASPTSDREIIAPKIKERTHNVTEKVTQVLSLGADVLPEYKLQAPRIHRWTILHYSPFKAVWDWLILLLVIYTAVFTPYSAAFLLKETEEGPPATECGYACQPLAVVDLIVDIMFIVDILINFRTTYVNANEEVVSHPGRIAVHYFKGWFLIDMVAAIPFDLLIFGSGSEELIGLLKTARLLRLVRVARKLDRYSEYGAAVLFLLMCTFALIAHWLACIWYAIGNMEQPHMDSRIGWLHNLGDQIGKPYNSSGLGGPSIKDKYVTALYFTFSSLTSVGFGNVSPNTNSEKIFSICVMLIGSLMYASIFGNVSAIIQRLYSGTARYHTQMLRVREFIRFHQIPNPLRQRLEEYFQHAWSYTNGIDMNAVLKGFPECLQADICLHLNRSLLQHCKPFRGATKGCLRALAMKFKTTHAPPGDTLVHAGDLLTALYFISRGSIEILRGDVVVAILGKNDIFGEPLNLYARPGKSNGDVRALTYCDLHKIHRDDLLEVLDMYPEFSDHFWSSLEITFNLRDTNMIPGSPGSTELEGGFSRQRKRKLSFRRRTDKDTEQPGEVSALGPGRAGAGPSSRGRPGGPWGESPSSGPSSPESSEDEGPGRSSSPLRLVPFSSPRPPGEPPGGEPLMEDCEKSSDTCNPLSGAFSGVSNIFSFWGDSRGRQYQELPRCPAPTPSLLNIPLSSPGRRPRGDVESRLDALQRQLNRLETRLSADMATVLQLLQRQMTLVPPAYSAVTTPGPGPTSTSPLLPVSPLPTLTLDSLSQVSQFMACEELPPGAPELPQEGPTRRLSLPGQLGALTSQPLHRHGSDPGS

SMILES | hERG current change (%, negative = inhibition) at 10uM
CCOc1ccc(CN2CCNC(=O)C2CC(=O)NCCCC2CCCC2)cc1 (stereo not drawn) | -34.1%
COc1ccc(OC)c(-c2csc(NC(=O)CN3C(=O)C4CCCCC4C3=O)n2)c1 (stereo not drawn) | -0.554%
O=c1[nH]c(=O)n(-c2ccccc2Cl)c(O)c1C=NCCN1CCCCC1 | 6.09%
O=C(c1cccc(Cl)c1)C1CCCN(C(=O)c2ccc3c(c2)OCO3)C1 (stereo not drawn) | -34.1%
Cc1sc2ncnc(Sc3nnnn3-c3ccc(Cl)cc3)c2c1C | 11.2%
COc1cc2ccccc2cc1C(=O)Nc1ccccc1N1CCCC1 | -4.16%
CC(C)c1nc(SCC(=O)N2CCCCCC2)c2c(=O)n(C)c(=O)n(C)c2n1 | -11.2%
COc1ccc(OCCC(=O)OCC(=O)NCCc2ccccc2)cc1 | 6.65%
CC(C)n1c(N2CCN(C(=O)Nc3ccccc3)CC2)nc2ccccc21 | -14.6%
CC(=O)N1CCc2cc(S(=O)(=O)CCC(=O)NCc3ccc(F)cc3)ccc21 | -13.8%
Cc1cc(C(=O)N2CCC(CO)(Cc3cccc(C(F)(F)F)c3)CC2)n[nH]1 | -49.4%
O=C(OCC(=O)N1CCCCC1)c1ccc2c(c1)C(=O)N(Cc1ccco1)C2=O | -28%
Cc1ccn(CCC(=O)O)n1 | 26.6%
Cc1cc2oc(=O)cc(CN3CCN(Cc4ccc5c(c4)OCO5)CC3)c2cc1C | -17.2%
COc1ccc(CNc2nc3ccccc3n2C)c(O)c1 | 1.38%
O=S(=O)(Nc1cc(S(=O)(=O)N2CCOCC2)ccc1N1CCCC1)c1cccs1 | -4.49%
Cc1ccc(NC(=O)C(C)Sc2nc(-c3ccccc3)cc(=O)[nH]2)cc1 (stereo not drawn) | 20.8%
CCN1CCN(C(c2cccs2)C(C)NC(=O)c2ccccc2)CC1 (stereo not drawn) | -1.79%
NC(=S)Cc1nc2n(n1)Cc1ccccc1-2 | 21.6%
COC(=O)c1ccc(CN2C(=O)NC3(CCCCC3C)C2=O)o1 (stereo not drawn) | -11.4%
CCC(C)NCCOCCOc1ccc(C)cc1Br.O=C(O)C(=O)O (stereo not drawn) | -41%
O=C(c1cccs1)N1CCN(c2cccc(Cl)c2)CC1 | -16.5%

SMILES | hERG current change (%, negative = inhibition) at 10uM
Cc1ccc(NC(=O)COc2ccc(-n3ccnc3)cc2)cc1Cl | -33.6%
Nc1nc(CSC(=S)N2CCOCC2)nc(Nc2ccc(F)cc2)n1 | 7.31%
C/C=C\C=C\C(=O)N1CC2(CC(c3cccc(NC(=O)CC(c4ccccc4)c4ccccc4)c3)=NO2)C[C@H]1C(N)=O (stereo partly drawn) | 0.883%
O=C(CN1CCN(C(=O)c2ccco2)CC1)Nc1ccccc1-c1ccccc1 | -50.5%
COc1ccc(N2CCN(C(=O)c3ccc(CS(=O)Cc4ccc(C)cc4)o3)CC2)cc1 (stereo not drawn) | -18.3%
CC(=O)N1CCC(c2c[nH]c3ccccc23)CC1 | 5.87%
CCOc1ccccc1NC(=O)CCS(=O)(=O)c1ccc(OC)cc1 | -0.411%
CC(=O)NS(=O)(=O)c1ccc(NC(=O)/C=C/c2cn(-c3ccccc3)nc2-c2ccccc2)cc1 | 34%
CCOC(=O)N1CCN(c2ccc(F)cc2[N+](=O)[O-])CC1 | -10.5%
COc1ccc(CNC(=O)C(C)N2C(=O)NC(c3ccccc3)(c3ccccc3)C2=O)cc1 (stereo not drawn) | -86.5%
CCCOC1CCCN(C(=O)c2cc(COc3ccc(-n4cncn4)cc3)on2)C1 (stereo not drawn) | -79%
CS(=O)(=O)Nc1ccc(S(=O)(=O)N2CCCCCC2)cc1 | -65.4%
O=C(NNC(=O)C1CCN(c2ncccn2)CC1)c1ccc(Cl)cc1 | 0.113%
COc1ccccc1N1CCN(C(CNS(=O)(=O)c2cc(F)ccc2F)c2cccnc2)CC1 (stereo not drawn) | -35%
CN(C)S(=O)(=O)c1ccc(NC(=O)CN2C(=O)NC3(CCCC3)C2=O)cc1 | 8.41%
O=C(Cn1nnc(-c2ccccc2NC(=O)c2ccccc2)n1)Nc1ccc2c(c1)OCCO2 | 1.49%
Cl.N=c1n(CCN2CCCCC2)c2ccccc2n1CC(O)c1ccco1 (stereo not drawn) | -55.2%
Fc1ccc(C2C3=C(Nc4ncnn42)c2ccccc2OC3c2ccncc2)cc1 (stereo not drawn) | -60.4%
CCOC(=O)CN1C(=O)C(O)(CC(=O)c2cccc(OC)c2)c2ccccc21 (stereo not drawn) | 5.13%
COC(=O)C(C)Sc1ccc2nnc(-c3cccc(F)c3)n2n1 (stereo not drawn) | -58%
COc1ccc(-c2cc(C3CCN(c4ncccc4[N+](=O)[O-])CC3)[nH]n2)cc1 | -5.85%
COc1ccc(Cn2nnnc2C(c2cc3cc(C)cc(C)c3[nH]c2=O)N2CCOCC2)cc1 (stereo not drawn) | -58.2%

SMILES | hERG current change (%, negative = inhibition) at 10uM
COc1ccc(/C=C(/NC(=O)/C=C/c2ccccc2)C(=O)N2CCOCC2)cc1 | -71.2%
Cn1c(=O)cc(SCC(=O)NCC2CCCO2)c2ccc(Cl)cc21 (stereo not drawn) | -7.37%
COc1ccc(NC(=O)CSc2nnc(-c3ccccc3)n2N)cc1 | -4.04%
Cc1ccc(-c2nc(CS(=O)CC(=O)NCCCN3CC(C)CC(C)C3)c(C)o2)cc1 (stereo not drawn) | -19.9%
OC(COc1ccc2ccccc2c1Cl)CN1CCOCC1 (stereo not drawn) | -24.5%
Cc1nc2sc(C(=O)O)c(N)c2c2c1COC(C)(C)C2 | 9.19%
Cn1c(=O)c2nc(NCc3ccccc3)cnc2n(C)c1=O | -1.44%
Cc1ccc(CNc2nc3ccccc3n3cnnc23)cc1 | -6.53%
O=C(COc1ccc(Cl)cc1Cl)N1CCN(C(=O)c2ccco2)CC1 | 20.6%
COc1ccc(OCC(O)CN2C(=O)c3ccccc3C2=O)cc1 (stereo not drawn) | 8.41%
Cc1c(NC(=O)c2noc3c2CCc2ccccc2-3)c(=O)n(-c2ccccc2)n1C | -52.9%
COc1cc2cnc(-c3ccccc3)c(-c3cc(OC)c(OC)c(OC)c3)c2cc1OC | -0.323%
O=C(CSc1ccc([N+](=O)[O-])cc1)NCC1CCCCC1 | -15%
CCOC(=O)c1c(NC(=O)c2ccco2)n(C2CCCCC2)c2nc3ccccc3nc12 | -35.6%
COc1ccc(-n2cc(-c3ccc(Br)cc3)[nH]c2=S)cc1 | 18%
O=C(COc1cccc(-n2cnnn2)c1)N1CCOCC1 | 2.13%
O=c1[nH]ccc2c(O)cccc12 | 20.1%
CCOc1ncccc1C(=O)OCC(=O)c1ccc(C)c(C)c1 | -20.2%
Cl.OC(COc1ccc2c(c1)OCO2)CN1CCN(c2ccc(F)cc2)CC1 (stereo not drawn) | -66.1%
COc1ccc(N2CCN(C(=O)COc3ccccc3)CC2)cc1 | -20.6%
COc1ccc([N+](=O)[O-])cc1NC(=O)CCCOc1ccccc1 | 21.6%
Cc1ccc(-c2csc(NC(=O)C[n+]3cc(-c4ccccc4)n4c3CCC4)n2)cc1.[Cl-] | -57%

SMILES | hERG current change (%, negative = inhibition) at 10uM
COc1ccccc1CNn1c(-c2cccc(C)c2)nc2ccccc2c1=O | -11%
Cc1ccc(-c2noc(-c3ccno3)n2)cc1 | 9.19%
Cc1ccc(C)c(Cn2nnc3c(=O)[nH]c(C4CCN(C(=O)c5cccs5)CC4)nc32)c1 | -66.5%
c1ccc(Nc2nc(NCCN3CCOCC3)nc(Nc3ccccc3)n2)cc1 | -15.2%
CCOc1ccc(/C=N/NC(=O)c2ccc(F)cc2)cc1CN1CC2CC(C1)c1cccc(=O)n1C2 (stereo not drawn) | -53.3%
Cc1ccc2[nH]c(O)c(N=NC(=O)C3CC3c3ccccc3)c2c1Br (stereo not drawn) | -55.7%
Br.N=c1n(CCN2CCCCC2)c2ccccc2n1CC(=O)c1ccc(Cl)c(Cl)c1 | -72.6%
COc1cc2c(cc1Cl)/C(=C\CCN(C)C)c1ccccc1S2.O=S(=O)(O)O | -35.4%
Cn1c(=O)[nH]c(=O)c2c1nc(N1CCCC1)n2CCCSc1nnnn1-c1ccccc1 | -13.5%
c1ccc(-n2nnnc2Oc2ccc(-n3ccnc3)cc2)cc1 | -54%
COc1cc(CNS(=O)(=O)CCl)cc(OC)c1OC | 12.7%
c1ccc(CCc2cn(C[C@H]3CC[C@@H]([C@@H]4CC[C@H](Cn5cc(CCc6ccccc6)nn5)O4)O3)nn2)cc1 | -38.2%
COc1cccc(CCNC(=O)CC2C(=O)NCCN2Cc2ccc(C)o2)c1 (stereo not drawn) | 15.7%
COc1ccc(C2CC3(CC(C)(C)NC(=S)N3)Oc3cc(O)cc(C)c32)cc1 (stereo not drawn) | 14.6%
Cc1c(C(=O)NCc2ccco2)oc2c(F)cccc12 | 1.08%
O=C(Nc1nnc(CSCc2ccccc2F)s1)c1cccc([N+](=O)[O-])c1 | -0.45%
O=C(Nc1ccc2c(c1)OCO2)c1cc(-c2ccc(O)cc2)on1 | 22.4%
Cc1c(C=O)cnn1CCC(=O)O | 4.76%
O=C(CCn1c(=O)oc2ccccc21)Nc1ccc(C(=O)O)cc1 | -45%
CCn1c(SCC(=O)N2CCCc3ccccc32)nc2c(c1=O)SC(C)C2 (stereo not drawn) | -24.7%
CCC(=O)c1ccc(OCC(O)Cn2nc(C)c(C(C)=O)c2C)cc1 (stereo not drawn) | -36.7%
